Results filed as inconclusive are left out. Where a call stands in place of a potency, no number is given. Activity calls are given as the source filed them. Calls come from the whole dose curve.

The test can be described thus: qHTS assay to identify small molecule antagonists of the sonic hedgehog signaling (Shh) pathway (AID 1259369). Note: nearly all actives have a fitted effect of over 45% in size. The conditions noted are these: NIH/3T3 Gli1-Luc reporter, Shh antagonist, luminescence 24 h; series mostly up to 92.4 µM. An excerpt:
U.S. Tox21 Program National Center for Advancing Translational Sciences [NCATS] NIH Chemical Genomics Center [NCGC] U.S. Environmental Protection Agency [EPA] National Institutes of Environmental Health Sciences [NIEHS] National Toxicology Program [NTP] U.S. Food and Drug Administration [FDA] Tox21 Assay Overview: The sonic hedgehog (Shh) pathway is essential for normal embryonic development. Dysregulation of the Shh pathway can cause severe developmental defects in organs. Therefore chemicals that interfere with the pathway are potential developmental toxicants. A cell line designated 3T3Gli1-Luc (DMB/OARSA/CFSAN/FDA, Laurel, MD), a NIH/3T3 derived clone containing stably integrated Gli1-Luc reporter is used to detect chemical interference of the Shh pathway, by changes in the expression of the firefly Luc gene under the control of the Gli1 transcriptional response element. This cell line was used to screen Tox21 libraries for identifying and prioritizing the potential developmental toxicants that interfere Shh pathway. Conditioned medium-stimulated mode was used to screen for chemicals inhibiting Shh signaling.
Tox21 Assay Protocol Summary: 3T3 Gli1-Luc cells were dispensed at 2,000 per well in 5uL of culture medium into white solid bottom 1536-well plates (Greiner Bio-One, Monroe, NC) using a Multidrop Combi (Thermo Scientific, Waltham, MA) dispenser. The assay plates were incubated at 37 C and 5% CO2 for 4hr, and then 23nL of compounds dissolved in DMSO and positive control were transferred using a Pintool station (Wako, San Diego, CA). The compound transfer was followed by the addition of 1ul conditioned medium or assay buffer using two separate tips of Flying Reagent Dispenser (FRD, Aurora Discovery, San Diego, CA). The assay plates were incubated at 37C and 5% CO2 for 24hr. For luciferase read, 4uL of Amplite Luciferase reporter gene assay reagent (AAT Bioquest, Inc. Sunnyvale, CA) was added to each well of the assay plates using FRD and incubated at room temperature for 30min. The luminescence signal was measured using a ViewLux plate reader (Perkin Elmer, Shelton, CT).
(qHTS replaces the single test concentration by a dilution series.)
Take `C=CC(=O)OCCC(=O)O`: the Potency result was “inactive”.

Regarding `O=C1C(c2[nH]c3ccccc3c2O)=Nc2ccccc21`, the Potency result was “inactive”.

In the case of `N#Cc1ccccc1`, the Potency entry is “inactive”.

With `COc1ccc(OC)cc1`, the Potency result was “inactive”.

Take `CC(C)c1cccc(C(C)C)c1`: the Potency result was “inactive”.

Take `Cc1ccc(C(C)C)c(O)c1`: the Potency entry was “inactive”.

On to `OCc1cccc(Oc2ccccc2)c1`, for which the Potency entry is “inactive”.

As for `CCCCCCC=O`, the Potency entry is “inactive”.

With `NCCNCCN`, the Potency entry is “inactive”.

Turning to `COc1cc(OC)c(C(=O)CCCN2CCCC2)c(OC)c1`, the Potency result is “inactive”.

As to `CNC(=S)N(C)C`, the Potency result is “inactive”.

Take `N[C@H](Cc1c[nH]c2ccccc12)C(=O)O`: the Potency result is “inactive”.

With `CCCCCCCCCCCCCCCC(=O)OC(C)C`, the Potency entry is “inactive”.

Regarding `Cc1ccc([N+](=O)[O-])cc1S(=O)(=O)O`, the Potency result was “inactive”.

With `CN(C)CCOC(=O)COc1ccc(Cl)cc1`, the Potency result is “inactive”.

`CCCCOC(=O)c1ccc(N)cc1`: the Potency result is “inactive”.

Turning to `CCNc1ccccc1`, the Potency result is “inactive”.

Consider `CN(C)c1ccc(O)c2c1C[C@H]1C[C@H]3[C@H](N(C)C)C(=O)C(C(N)=O)=C(O)[C@@]3(O)C(=O)C1=C2O`, for which the Potency result was “inactive”.

For `O=C1c2ccccc2CCc2ccccc21`, the Potency entry was “inactive”.

On to `C=Cc1ccc(C)cc1`, for which the Potency result is “inactive”.

As to `O=c1[nH]cnc2[nH]ncc12`, the Potency result is “inactive”.

In the case of `CC(C)(C)c1cc(Cc2cc(C(C)(C)C)c(O)c(C(C)(C)C)c2)cc(C(C)(C)C)c1O`, the Potency result was “inactive”.

`CC(=O)OCCOC(C)=O`: the Potency result was “inactive”.

On to `CC(CCO)CC(C)(C)C` (stereo not given), for which the Potency result was “inactive”.

For `CN1C(=O)CC[C@H]1c1cccnc1`, the Potency result was “inactive”.

With `CC1(C)S[C@@H]2[C@H](NC(=O)COc3ccccc3)C(=O)N2[C@H]1C(=O)O`, the Potency result is “inactive”.

Regarding `COc1ccc(CCC(C)=O)cc1`, the Potency result is “inactive”.

As for `COC(=O)CCCC(=O)OC`, the Potency result is “inactive”.

Turning to `CC(=O)CC(C)(C)O`, the Potency result was “inactive”.

For the compound `C=C(C)[C@H]1CC=C(C)C(=O)C1`, the Potency entry was “inactive”.

Consider `CCCCCCCCCCN`, for which the Potency entry is “inactive”.

`CC(C)(Oc1ccc(CCNC(=O)c2ccc(Cl)cc2)cc1)C(=O)O`: the Potency result is “inactive”.

As to `O=C(O)c1ccccc1C(=O)O`, the Potency result was “inactive”.

Regarding `CNC(=O)Oc1ccc2c(c1)[C@]1(C)CCN(C)[C@@H]1N2C`, the Potency result was “inactive”.

As for `COCCCN`, the Potency entry is “inactive”.

With `OC1C(O)C(O)C(O)C(O)C1O` (stereo not given), the Potency entry is “inactive”.

For `CCCCCCO`, the Potency result was “inactive”.

In the case of `O=S(=O)(O)c1ccc(N=Nc2c(O)ccc3cc(S(=O)(=O)O)ccc23)cc1`, the Potency entry is “inactive”.

In the case of `COc1ccc(C)cc1N`, the Potency result is “inactive”.

With `CCCCCC(=O)O`, the Potency entry is “inactive”.

Values taken from PubChem BioAssay (Tox21).
